Source: PubChem (National Center for Advancing Translational Sciences (NCATS))
The list is not random: actives were taken first. Their share in the collection is about 20%.
Pf growth 96h: P. falciparum growth inhibition at 96 hours. P. falciparum luciferase reporter growth, 96 h. Potency, µM (series often up to 28.7 µM), for the others: at the highest dose activity change, negative = inhibition, most hits filed as inhibitors. hit rate 6.9% among 320,000. AID 504834; further: potency means the concentration at half of the fitted maximal effect; on the % scale 0 is the no-effect control and ±100 the full control effect
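Infected RBCs, 2% Hct / 0.05% parasitemia final; luciferase-reporter P. falciparum; cpd 96 h, 37 C, 5% CO2; luciferase detection reagent; luminescence.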
HCMV inh: inhibitors of human cytomegalovirus. activity change, negative = inhibition, % at 57.5 µM. hit rate 4.5% among 410,000. HFF cells, HCMV-luciferase reporter, 72 h; active compounds read low; in the data active means activity change below about -60%; inconclusive means no clear call, values can overlap the other calls; inactive means above about -39%; further: on the % scale 0 is the no-effect control and ±100 the full control effect
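Screen run at 2 compound doses on HFFs infected with reporter HCMV, MOI 1 PFU/cell. Luciferase activity from cell lysates at 72 h post infection gave inhibition relative to buffer-only and Salinomycin wells.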
Shiga inhibitor: Shiga toxin inhibition. Vero cells, Shiga toxin protein synthesis inhibition reporter. inhibition, % at 38.7 µM. hit rate 9.2% among 290,000. AID 2315; in the data active means inhibition mostly above about 28%, no sharp cut-off; inactive means mostly below about 43%; further: 0% is about no effect
Pf growth 48h: P. falciparum growth inhibition at 48 hours (one generation); hit rate 5.9% among 310,000; P. falciparum luciferase growth in erythrocytes, 48 h; Potency, µM (series often up to 28.7 µM), without a hit: at the top dose activity change, negative = inhibition, hits mostly inhibitors; further: potency means the concentration at half of the fitted maximal effect; on the % scale 0 is the no-effect control and ±100 the full control effect
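A one-generation exposure of luciferase-tagged malaria parasites in RPMI 1640/Albumax erythrocyte culture, 37 C and 5% CO2. Inhibition is inferred from decreased luminescence after adding detection reagent.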
CHX counter: counter-screen for Shiga toxin inhibitors: cycloheximide protein synthesis inhibition | hit rate 12% among 300,000 | max response, % | cell reporter, cycloheximide protein synthesis inhibition counterscreen; in the data active means max response mostly above about 13%, no sharp cut-off; inactive means mostly below about 14%; further: read at 38.3 µM for the half of the compounds with a filed dose; 0% is about no effect
* = called active by the depositor; ? = inconclusive; . = not tested or not shown; ! = a repeat was not active; [ ] = remark or other dose. Unless noted, the call rests on the fitted dose curve; in most records, active means well fitted inhibition curve with a large enough effect; inconclusive means small, poorly fitted or top-dose-only effect, or another doubt; inactive means no such curve, though single readings can be large or run the other way.

SMILES | Pf growth 96h | HCMV inh | Shiga inhibitor | Pf growth 48h | CHX counter
O=C(O)c1cn(C2CC2)c2cc(N3CCN(S(=O)(=O)c4ccc5c(c4)OCCO5)CC3)c(F)cc2c1=O | ? | ? | 3 | ? | -3
Cn1nc(C(=O)Nc2cccc(C(F)(F)F)c2)c2ccccc2c1=O | 39% | 69 | -10 | ? | -3
CCOC(=O)C(C(=O)OCC)N(C#N)c1nc(N(C)C)nc(N(C)C)n1 | 24% | 3 | -10 | 4% | -2
Cc1cc(NS(=O)(=O)c2ccc(NC(=O)COc3ccccc3Br)cc2)no1 | . | 7 | . | . | .
COC(=O)CSc1nc2c(c(-c3ccc(O)cc3)c1C#N)CCCC2 | -23% | -19 | -3 | 4% | -3
COc1ccc(NC(=O)CN(c2ccc(OC)c(Cl)c2)S(=O)(=O)c2ccccc2)c(OC)c1 | 12µM* | 13 | -5 | ? | -4
O=C1C2C3C=CC(O3)C2C(=O)N1N=Cc1cccc2ccccc12 (stereo not given) | . | 13 | . | . | .
Oc1ccc(NCc2cccs2)cc1 | ? | -32 | -2 | ? | 24*
CC1CCN(c2ccc(-c3nc(C(C)C)no3)cc2[N+](=O)[O-])CC1 | . | 85 | . | . | .
COc1ccccc1C(CCNCc1ccccc1)c1ccc(OC(C)C)cc1 (stereo not given) | ? | -102* | -11 | ? | -7
O=C(Cn1c(=O)oc2cc(S(=O)(=O)NCc3ccccc3)ccc21)NCc1ccc(F)cc1 | . | -6 | . | . | .
CC(=O)N1CCCc2cc(S(=O)(=O)N3CCCC(C(=O)NCc4ccc(C)cc4)C3)ccc21 (stereo not given) | 7% | -72*! | -7 | -7% | 3
O=C(Nc1nccs1)C1(c2ccc(Cl)cc2)CC1 | ? | -38 | 14 | ? | 0
COc1ccc(OCCn2c(C(C)Oc3ccccc3)nc3ccccc32)cc1 (stereo not given) | . | -1 | . | . | .
COC(=O)c1ccc(NC(=O)CSc2ccccn2)cc1 | 31% | -32 | 36* | . | 58*
CC(CC(=O)NC1CCCC1)c1ccccc1 (stereo not given) | ? | 13 | 4 | -6% | 8
CN(Cc1ccccc1)C(=O)COc1ccc(C(C)(C)C)cc1 | -8% | 71 | 57* | -24% | 27*
Cc1cc(C)nc(Nc2nc(-c3ccccc3)cs2)n1 | 92% | 90 | 73* | 140% | 53*
Cc1ccccc1C(=O)c1cccn1CC(=O)NCc1cccc(Cl)c1 | 7% | -3 | 42* | 13% | 50*
Cc1ccc(S(=O)(=O)c2c[nH]c3cc4c(cc3c2=O)OCO4)cc1 | 3% | 0 | -2 | 2% | -3
O=C(COc1ccccc1Cl)Nc1ccc2oc(=O)ccc2c1 | 0% | -17 | 31 | 29% | 12
CC/C=C/CC(=O)N[C@@H](c1ccccc1)[C@@H](O)C(=O)O[C@H]1C[C@@]2(O)[C@@H](OC(=O)c3ccccc3)C3[C@](C)(C(=O)[C@H](OC(C)=O)C(=C1C)C2(C)C)[C@@H](O)C[C@H]1OC[C@@]31OC(C)=O (stereo not given in full) | 0.33µM* | -91* | 1 | 0.47µM* | 1
COc1ccc(C2=Nn3c(nnc3-c3ccc(OC)cc3)SC2)cc1 | . | -101* | -13 | 10µM* | -5
O=C(CNC(=O)c1ccc(F)cc1)N/N=C/c1cc(Br)ccc1OC(=O)/C=C/c1ccco1 | ? | -77* | 1 | 13µM* | -2
Cc1ccc(NC(=O)C2CCCN2C(=O)Oc2ccccc2)cc1 (stereo not given) | -15% | -17 | 10 | 7% | -1
SMILES | Pf growth 96h | HCMV inh | Shiga inhibitor | Pf growth 48h | CHX counter
COc1nonc1NC(=O)CSc1nc2ccccc2[nH]1 | ? | -64* | 14 | 84% | 5
COCCn1c(COc2ccc(C)cc2)nc2ccccc21 | ? | 40 | 71* | 81% | 42*
COc1ccc2c(CN(C)Cc3ccccc3)cc(=O)oc2c1 | . | 157 | . | . | .
COC(=O)c1nnn(-c2ccc(Br)cc2)c1C(=O)OC | . | -6 | . | . | .
CC(=O)N(Cc1cc(=O)[nH]c2ccccc12)c1ccccc1C | -24% | -2 | -2 | -22% | -2
Cc1nc2ccc(NC(=O)c3ccc(S(=O)(=O)N(C)c4ccccc4)cc3)cc2s1 | ? | -82* | -3 | ? | 7
O=C(NCc1ccccc1)C(c1ccc(F)cc1)N(C(=O)c1csnn1)C1CC1 (stereo not given) | 16% | -13 | -4 | 1% | -5
O=c1c2ccccc2c(C=NCCCN2CCOCC2)c(O)n1Cc1ccccc1 | -12% | 51 | -19 | 10µM* | -3
CCN(CC)CCCCCC(=O)Nc1ccccc1C(=O)Nc1ccccc1 | 10µM* | 0 | -4 | 10% | 0
CCOc1cc(C)nc(N2CCCC(C(=O)NCc3ccccc3F)C2)n1 (stereo not given) | . | 111 | -17 | 2.9µM* | -4
CCc1ccc(NC(=O)Cn2cnc3sc(C)c(S(=O)(=O)N4CCN(c5ccccc5OC)CC4)c3c2=O)cc1 | . | 15 | . | . | .
Cc1ccc(Nc2nnc(-c3ccccc3N)o2)cc1C | 62% | 76 | 41* | 110% | 26*
O=[N+]([O-])c1cccc(N=Cc2sc3ccccc3c2O)c1 | 0% | -34 | 86* | 8% | 38*
Cc1ccc(NC(=O)CSc2nnc(NC(=O)C3CC3)s2)cc1 | 0% | -1 | -14 | -17% | -1
COc1ccc(OC)c(NC(=O)CCc2nnc3ccc(N4CCC(C)CC4)nn23)c1 | 34% | -37 | -4 | ? | -5
CC(C)(C)C1=Nn2c(nnc2-c2ccccn2)SC1 | 8.3µM* | -21 | 3 | . | 9
COc1ccc(O)c(C(=O)c2coc(=N)c(C(=O)Nc3ccc(SC(F)F)cc3)c2)c1 | 2.3µM* | ? | 5 | ? | 20
COc1cc(CCN2C(=O)c3cccc4cccc(c34)C2=O)c(S(=O)(=O)N2CCC(C)CC2)cc1OC | ? | ? | 13 | 6.6µM* | -5
CCC(C(=O)NCCC(C)C)n1ccc2cc(S(=O)(=O)N3CCCCC3)ccc21 (stereo not given) | 36% | . | -7 | 12µM* | 16
COc1ccc(CCn2c(C(C)C)nc3c(c(=O)c4ccccc4n3C)c2=O)cc1 | 1.9µM* | . | -8 | 12µM* | -5
Cc1ccc(C)n1-n1c(C)nc2scc(-c3ccccc3)c2c1=O | . | 56 | 32 | ? | 0
O=C(Nc1ccc(N2CCOCC2)cc1)C1CC1 | ? | 5 | 44 | 35% | 10
CCCSc1nnc(NC(=O)Nc2ccc(C)cc2)s1 | ? | ? | 17 | 26% | 2
O=C(NC(Cc1ccccc1)C(=O)O)/C(=C\c1ccco1)NC(=O)c1ccc(Br)cc1 (stereo not given) | 46% | 70 | -9 | 18% | -2
